Assay results from PubChem BioAssay (NCATS).
Records with an inconclusive call do not appear. Entries that show only a call come without a potency. Calls of active or inactive are those of the source. Unless noted, calls come from the whole dose curve; as a rule, active = well fitted curve in the direction sought with a large enough effect; inconclusive = small, poorly fitted or top-dose-only effect, or another doubt; inactive = no such curve, though single readings can be large; an effect the other way counts as inactive or inconclusive.

Key:
[1] = NCATS anti-infectives library activity on HEK293 viability as a counter-qHTS vs the C. elegans viability qHTS (AID 1745854);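 note: HEK293 cells exposed to compounds for 24 hr before the viability read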
How it was run: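 Compounds were acoustically plated (several concentrations, 1:5, final up to 41.7 uM), then 1500 HEK293 cells added per well and incubated 24 hr at 37C, 5% CO2. CellTiter-Glo was added and luminescence read after 10 min.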

[2] = biological target: Glutathione peroxidase 1 (Homo sapiens) (UniProt P07203); experiment: Primary qHTS Assay for Inhibitors of Recombinant Selenoprotein Glutathione Peroxidase 1 (GPX1) (AID 1845191); note: nearly all actives have a fitted effect of over 65% in size
Glutathione peroxidase 1 (Homo sapiens), sequence (P07203 whole entry, looked up): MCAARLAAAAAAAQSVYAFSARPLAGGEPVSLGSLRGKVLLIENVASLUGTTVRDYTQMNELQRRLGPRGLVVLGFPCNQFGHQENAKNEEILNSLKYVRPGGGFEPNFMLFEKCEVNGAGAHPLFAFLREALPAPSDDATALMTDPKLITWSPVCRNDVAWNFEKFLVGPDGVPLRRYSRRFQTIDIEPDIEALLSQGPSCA
How it was run: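 10 nM GPX1 + cpd, 30 min RT; start w/ 1 mM GSH, 0.5 mM cumene hydroperoxide, 0.5 mM NADPH, 100 nM GR, 0.01% BSA; buffer 50 mM Tris-HCl pH 7.5, 2 mM EDTA, 150 mM NaCl; Fl 340/450, 0 & 15 min.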

[3] = biological target: Phospholipid hydroperoxide glutathione peroxidase GPX4 (Homo sapiens) (UniProt P36969); experiment: Primary qHTS Assay for Inhibitors of Recombinant Selenoprotein Glutathione Peroxidase 4 (GPX4) (AID 1845192); note: nearly all actives have a fitted effect of over 65% in size; note: potency is the fitted concentration of half-maximal effect
Phospholipid hydroperoxide glutathione peroxidase GPX4 (Homo sapiens), sequence (P36969 whole entry, looked up): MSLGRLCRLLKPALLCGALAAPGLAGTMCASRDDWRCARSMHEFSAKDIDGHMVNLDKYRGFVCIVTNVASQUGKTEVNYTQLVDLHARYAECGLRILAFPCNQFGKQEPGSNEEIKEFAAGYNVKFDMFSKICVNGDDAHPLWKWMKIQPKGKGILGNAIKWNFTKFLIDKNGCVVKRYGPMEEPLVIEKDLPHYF
How it was run: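 NADPH consumption, followed by fluorescence at 340/450 nm between 0 and 15 min, reports GPX4 activity via coupled glutathione reductase (100 nM). Enzyme 200 nM was pre-exposed to compound 30 min; 0.5 mM cumene hydroperoxide and 1 mM GSH served as substrates.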

[4] = biological target: Luciferin 4-monooxygenase (Photinus pyralis) (UniProt P08659); experiment: Primary firefly luciferase (FLuc) qHTS assay for identification of artifact compounds. (AID 1845220); note: nearly all actives have a fitted effect of over 60% in size
How it was run: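 FLuc 10 nM; luciferin 10 uM; ATP 10 uM; Tris-acetate pH 7.6, Mg-acetate 10 mM; 15 min RT preincubation; 5 min reaction; luminescence.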

[5] = Primary fluorescence-based thiol-reactive (MSTI) qHTS assay for identification of artifact compounds. (AID 1845221); note: nearly all actives have a fitted effect of over 65% in size; note: potency is the fitted concentration of half-maximal effect
How it was run: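 Compounds were incubated 1 h at room temperature in the dark with the MSTI probe (4 uM) in PBS pH 7.4, 2% DMSO. Signals were normalized between Acetyl-MSTI and MSTI.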

[6] = test system: Nanoluciferase (engineered Oplophorus gracilirostris luciferase); experiment: Primary Nanoluciferase (NLuc) qHTS assay for identification of artifact compounds. (AID 1845222);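 note: NLuc secreted into diluted conditioned medium of S16 cells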
How it was run: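 NLuc from S16 cell medium (1:55) plus test compounds, 15 min, room temperature. Luminescence after Nano-Glo (1:100) addition, 5 min.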

[7] = Primary redox qHTS assay for identification of artifact compounds. (AID 1845223)
How it was run: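 Amplex Red (25 uM) and HRP (250 mU/mL) in HBSS, with compounds for 15 min, then 250 uM DTT for 30 min, room temperature, dark. Fluorescence 525/598 nm read; normalized to DMSO and 10 uM DA3003; Hill fit.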

[8] = biological target: Catechol O-methyltransferase (Homo sapiens) (UniProt P21964); experiment: Confirmatory Screen for Target Class Profiling of Small Molecule Inhibitors of Methyltransferases (AID 1745852; calls by dose curve; note: potency is the fitted concentration of half-maximal effect); details: MTase-Glo luminescence, SAH detection, recombinant enzyme; measured here: COMT max response; stronger effect = lower value
Catechol O-methyltransferase (Homo sapiens), sequence (P21964 whole entry, looked up): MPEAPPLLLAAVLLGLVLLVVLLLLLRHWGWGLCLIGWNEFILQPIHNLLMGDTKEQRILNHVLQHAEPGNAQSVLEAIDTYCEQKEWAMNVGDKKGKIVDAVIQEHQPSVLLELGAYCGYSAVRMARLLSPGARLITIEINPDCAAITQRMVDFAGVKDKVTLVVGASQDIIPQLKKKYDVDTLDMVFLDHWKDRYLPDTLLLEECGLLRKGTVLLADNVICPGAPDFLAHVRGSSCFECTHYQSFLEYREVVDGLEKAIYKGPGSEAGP

[9] = biological target: Guanidinoacetate N-methyltransferase (Homo sapiens) (UniProt Q14353); experiment: as above; details: activity change, negative = inhibition: at 57.3 µM (top of the series) unless noted
[10] = biological target: Nicotinamide N-methyltransferase (Homo sapiens) (UniProt P40261); experiment: as above; details: MTase-Glo luminescence, SAH detection, recombinant enzyme; measured here: NNMT max response; stronger effect = lower value
Nicotinamide N-methyltransferase (Homo sapiens), sequence (P40261 whole entry, looked up): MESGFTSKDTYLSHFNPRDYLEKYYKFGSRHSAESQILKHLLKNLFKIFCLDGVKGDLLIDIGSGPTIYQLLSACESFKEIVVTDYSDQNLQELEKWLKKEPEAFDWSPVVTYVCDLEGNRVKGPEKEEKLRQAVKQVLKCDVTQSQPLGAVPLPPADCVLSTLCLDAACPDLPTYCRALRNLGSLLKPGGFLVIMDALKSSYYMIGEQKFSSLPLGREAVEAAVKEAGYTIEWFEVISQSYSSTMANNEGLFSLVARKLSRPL

[11] = biological target: Phenylethanolamine N-methyltransferase (Homo sapiens) (UniProt P11086); experiment: as above; details: MTase-Glo luminescence, SAH detection, recombinant enzyme; measured here: PNMT max response; stronger effect = lower value
Phenylethanolamine N-methyltransferase (Homo sapiens), sequence (P11086 whole entry, looked up): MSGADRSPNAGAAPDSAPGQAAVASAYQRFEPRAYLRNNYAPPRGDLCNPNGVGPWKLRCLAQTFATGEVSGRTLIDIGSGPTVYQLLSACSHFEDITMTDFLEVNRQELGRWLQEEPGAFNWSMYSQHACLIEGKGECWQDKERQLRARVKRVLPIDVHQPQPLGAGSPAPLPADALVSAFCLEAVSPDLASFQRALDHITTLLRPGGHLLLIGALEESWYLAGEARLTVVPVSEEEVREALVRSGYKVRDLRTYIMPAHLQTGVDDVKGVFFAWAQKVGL

[12] = NCATS anti-infectives library activity on the primary C. elegans qHTS viability assay (AID 1745855; calls by dose curve; note: potency is the fitted concentration of half-maximal effect)
How it was run: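 Viability read-out is GFP fluorescence of PE254-GFP-FLuc C. elegans, measured by laser cytometry (488 nm) at day 0, 3 and 7. Ten L1 worms per well were incubated 7 days at 21 °C with compounds and bacterial capsules in S medium.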

Compound	outcome [1]	Potency [2]	Potency [3]	Potency [4]	Potency [5]	Potency [6]	Potency [7]	activity [8]	activity change, negative = inhibition [9]	activity [10]	activity [11]	Potency [9]	Potency [12]
O=C(NC[C@H]1CN(c2ccc(N3CCOCC3=O)cc2)C(=O)O1)c1ccc(Cl)s1	inactive	inactive	inactive	inactive	inactive	inactive	inactive						
COc1cc2c(cc1-c1c(C)noc1C)ncc1[nH]c(=O)n(C(C)c3ccccn3)c12 (configuration not stated)			inactive	inactive	inactive	inactive	inactive	-17.8%	3.12%	-29.4%	0.401%		
O=c1[nH]c([C@@H]2CCCN2)nc2c1oc1ccc(Cl)cc12	inactive	inactive	inactive	inactive	inactive	inactive	inactive						
CCC(CC)C(c1ccc(Nc2nc3ccccc3s2)cc1)n1cncn1 (configuration not stated)		inactive		inactive	inactive	inactive	inactive	-3.56%	-4.47%	-14.5%	-5.31%		
CO[C@H]1C[C@@H]2CC[C@@H](C)[C@@](O)(O2)C(=O)C(=O)N2CCCC[C@H]2C(=O)O[C@H]([C@@H](C)C[C@@H]2CC[C@@H](O)[C@H](OC)C2)CC(=O)[C@H](C)/C=C(\C)[C@@H](O)[C@@H](OC)C(=O)[C@H](C)C[C@H](C)/C=C/C=C/C=C/1C	inactive	inactive	inactive	inactive		inactive	inactive						
O=C(Cc1cccc(OC(F)(F)F)c1)Nc1ccc(CCCCc2nnc(NC(=O)Cc3ccccn3)s2)nn1	inactive	inactive	inactive										
N#C/C(=C1\Nc2ccccc2S1)c1ccnc(NCCc2cccnc2)n1			inactive	inactive	1.34 µM (active)		inactive	-23.6%		-43.4%	-21.8%	15.2 µM (active)	
Cc1cc(N2CCOCC2)ccc1Nc1nc(NC2CCCCC2)c2[nH]cnc2n1				inactive	1.68 µM (active)	inactive	inactive	-13.2%	-8.72%	-20.9%	-9.51%		
Cc1cc2ncc(C(=O)NCC(C)(C)NCC(=O)N3CCC[C@H]3C#N)cn2n1	inactive	inactive	inactive	inactive	inactive	inactive	inactive						
NS(=O)(=O)c1ccc(NC(=O)Nc2ccc(F)cc2)cc1	inactive	inactive	inactive	inactive	inactive	inactive	inactive						12.9 µM (active)
Cn1nc(C(C)(C)C)cc1C(=O)N[C@@H](Cc1cccc(Cl)c1)C(=O)NCC#N	inactive	inactive	inactive	inactive	inactive	inactive	inactive						inactive
CCCCCc1ccc(/C=C/C(=O)Nc2cc(Cl)ccc2C(=O)O)cc1				inactive	inactive	inactive	inactive	-6.7%		-47.8%	-21.5%	42.9 µM (active)	
Cc1cnc(-c2ccccc2C(C)C)nc1NCc1ccc(-n2ccnn2)cc1	inactive	inactive	inactive	inactive	inactive		inactive						
N#Cc1ccc(N2N=C3c4ccc(C(=O)O)cc4CC[C@@H]3[C@@H]2C2CCCC2)cc1Cl		inactive		inactive	inactive	inactive	inactive	7.42%	-0.344%	-82.8%	0.228%		
c1cc(NC2CCNCC2)nc(-c2cnc3ccccn23)c1			16.1 µM (active)	inactive		inactive	inactive	-7.29%	-7.64%	-8.81%	-8.43%		
CC(C)(CNC(=O)c1cccc(-c2noc(C(F)(F)F)n2)c1)c1coc(-c2ccccc2)n1	inactive	inactive	inactive	inactive	inactive	inactive	inactive						
Cc1ccc(C)c(-c2cc(C(F)(F)F)nn2-c2ccc(S(N)(=O)=O)cc2)c1			inactive	inactive	inactive	inactive	inactive	-7.64%	-5.49%	-48.6%	-4.27%		
